PubChem BioAssay (NCI)
“And” between values parts separate entries of the source, which are not always exact repeats. Identical values can stand only once. About 83,000 compounds went through this panel and 20% of them were active in at least one assay; those are over-represented in the sample as a whole.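 48-hour exposure, single concentration, 96-well plates; percent growth endpoint where 0 means no net growth. Active: below 10.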 The source made the active and inactive calls.

Columns and labels:
Test in all cases: NCI-60 one-dose screen, 48 h (100 = growth as untreated, 0 = no growth, -100 = all killed)
Settings in all cases: 10 µM unless noted
NCI-H23 lung = system: NCI-H23 lung
NCI-H226 lung = system: NCI-H226 lung
NCI-H322M lung = system: NCI-H322M lung
HOP-62 NSCLC = system: HOP-62 NSCLC
NCI-H460 lung = system: NCI-H460 lung
HOP-92 NSCLC = system: HOP-92 NSCLC
NCI-H522 lung = system: NCI-H522 lung
A549/ATCC NSCLC = system: A549/ATCC NSCLC
786-0 renal = system: 786-0 renal
COLO 205 colon = system: COLO 205 colon
DU-145 prostate = system: DU-145 prostate
K-562 leukemia = system: K-562 leukemia
MALME-3M melanoma = system: MALME-3M melanoma
MDA-MB-231 breast = system: MDA-MB-231 breast
RXF 393 renal = system: RXF 393 renal
SF-268 CNS = system: SF-268 CNS
SF-295 CNS = system: SF-295 CNS
SF-539 CNS = system: SF-539 CNS
UACC-257 melanoma = system: UACC-257 melanoma
M14 melanoma = system: M14 melanoma

Structure (SMILES)	growth (NCI-H23 lung)	growth (NCI-H226 lung)	growth (NCI-H322M lung)	growth (HOP-62 NSCLC)	growth (NCI-H460 lung)	growth (HOP-92 NSCLC)	growth (NCI-H522 lung)	growth (A549/ATCC NSCLC)	growth (786-0 renal)	growth (COLO 205 colon)	growth (DU-145 prostate)	growth (K-562 leukemia)	growth (MALME-3M melanoma)	growth (MDA-MB-231 breast)	growth (RXF 393 renal)	growth (SF-268 CNS)	growth (SF-295 CNS)	growth (SF-539 CNS)	growth (UACC-257 melanoma)	growth (M14 melanoma)
CC(=O)c1c(C)nc(SCC(=O)Nc2ccc(Cl)cc2)n1-c1ccc(Cl)cc1	96.5% (inactive)	96% (inactive)	94.9% (inactive)	99% (inactive)	86.7% (inactive)	110% (inactive)	72.3% (inactive)	86.7% (inactive)	102% (inactive)	109% (inactive)	106% (inactive)	83% (inactive)	90.8% (inactive)	82% (inactive)	67.3% (inactive)	92.5% (inactive)	91.3% (inactive)	95.8% (inactive)	94.5% (inactive)	98.4% (inactive)
O=C(Nc1ccc2ncsc2c1)c1csc(Nc2ccc3[nH]ncc3c2)n1	62% (inactive)	59% (inactive)	51.5% (inactive)	61.7% (inactive)	19.5% (inactive)	67.5% (inactive)	24.7% (inactive)	44.3% (inactive)	42.8% (inactive)	31.2% (inactive)	35.5% (inactive)	28.1% (inactive)	57.1% (inactive)	62.9% (inactive)	13.9% (inactive)	55.8% (inactive)	25.5% (inactive)	22.9% (inactive)	63.8% (inactive)	25.2% (inactive)
COc1cccc(NC(=O)c2sc3nc(C)c(C(O)c4ccccc4)cc3c2N)c1 (stereo not given)	22.9% (inactive)	55% (inactive)	49.7% (inactive)	32.5% (inactive)	4.01% (active)	58.6% (inactive)	0.582% (active)	22.4% (inactive)	34.4% (inactive)	5.41% (active)	13.4% (inactive)	6.52% (active)	63.2% (inactive)	9.72% (active)	26.9% (inactive)	38.5% (inactive)	19.2% (inactive)	-5.58% (active)	71.4% (inactive)	13.9% (inactive)
O=c1oc2c(Br)cc(Br)cc2cc1-c1cc(-c2ccc(-c3cc(-c4cc5cc(Br)cc(Br)c5oc4=O)nc(-c4cc5cc(Br)cc(Br)c5oc4=O)c3)cc2)cc(-c2cc3cc(Br)cc(Br)c3oc2=O)n1	96.5% (inactive)	102% (inactive)	97.3% (inactive)	104% (inactive)	105% (inactive)	108% (inactive)	86.8% (inactive)	105% (inactive)	111% (inactive)	110% (inactive)	112% (inactive)	97.9% (inactive)	92.6% (inactive)	93.7% (inactive)	119% (inactive)	105% (inactive)	106% (inactive)	107% (inactive)	109% (inactive)	107% (inactive)
CCCCCO/N=C\c1c2c(O)c3c(O)c(C)c4c(c3c1O)C(=O)C(C)(O/C=C\C(OC)C(C)C(OC(C)=O)C(C)C(O)C(C)C(O)C(C)/C=C\C=C(\C)C(=O)N2)O4 (stereo not given)	19.7% (inactive)	26.9% (inactive)	53.2% (inactive)	34.7% (inactive)	5.62% (active)	-5.96% (active)	6.3% (active)	20.9% (inactive)	31.6% (inactive)	2.86% (active)	36% (inactive)	17.6% (inactive)	41.2% (inactive)	31.4% (inactive)	36.6% (inactive)	31.2% (inactive)	7.23% (active)	37.3% (inactive)	8.59% (active)	28.2% (inactive)
Clc1ccc2c(NCCN3CCN(c4ccnc(N5CCCC5)n4)CC3)ccnc2c1	56.8% (inactive)	80.3% (inactive)	44.3% (inactive)	77.3% (inactive)	16.7% (inactive)	23.3% (inactive)	45% (inactive)	24.6% (inactive)	29.4% (inactive)	-46.5% (active)	58.1% (inactive)	0.171% (active)	-43.3% (active)	4.01% (active)	-59.2% (active)	33% (inactive)	52.9% (inactive)	-63.1% (active)	-62% (active)	-55.7% (active)
OCCN1CCN(CC/C=C2\c3ccccc3Sc3ccc(Cl)cc32)CC1	50.7% (inactive) and 82.9% (inactive)	88.2% (inactive) and 110% (inactive)	83.1% (inactive)	-34.7% (active) and -66.1% (active)	2.77% (active) and -25% (active)	10.9% (inactive) and -12.9% (active)	37.9% (inactive) and 13.3% (inactive)	60% (inactive) and 38.2% (inactive)	38.6% (inactive)	-75.6% (active) and -87.3% (active)	17.1% (inactive) and 65% (inactive)	-90.8% (active) and -68.9% (active)	-53.2% (active)	29.3% (inactive) and 44.8% (inactive)	23.5% (inactive)	51.7% (inactive) and 46.6% (inactive)	47.6% (inactive) and 31% (inactive)	31.8% (inactive) and 59.7% (inactive)	-83.9% (active) and -94.1% (active)	-98.7% (active) and -88.3% (active)
O/N=C(/c1ccccc1)c1ccc2c3c(cccc13)CC2	97.3% (inactive) and 95.1% (inactive)	100% (inactive)	106% (inactive) and 102% (inactive)	93.1% (inactive) and 94.1% (inactive)	87.6% (inactive) and 96.7% (inactive)	49.4% (inactive) and 64.9% (inactive)	88.3% (inactive) and 89.6% (inactive)	73.8% (inactive) and 94.4% (inactive)	88.4% (inactive) and 92.1% (inactive)	117% (inactive) and 103% (inactive)	107% (inactive) and 105% (inactive)	42.4% (inactive) and 34.2% (inactive)	87.6% (inactive) and 91.9% (inactive)	82.7% (inactive) and 82.1% (inactive)	81.9% (inactive) and 64.7% (inactive)	105% (inactive) and 94.6% (inactive)	82.1% (inactive) and 83.3% (inactive)	111% (inactive) and 90.5% (inactive)	83.2% (inactive) and 87.2% (inactive)	95.3% (inactive) and 90.9% (inactive)
